HIF-2a inh: HIF-2a reporter inhibitors, primary screen, luminescence, 786-0 RCC cells. inhibition, % at 18.8 µM. 360,000 tested, 0.72% active. AID 624352, 2012. 786-0 RCC cells HIF-2a reporter, luciferase luminescence, overnight;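 active means inhibition of the luminescence signal of 40% or more relative to plate controls, in a single-dose primary screen at 18.75 µM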
KKLEB tox: cytotoxicity in KKLEB CF airway cells, primary screen, cytotoxicity control for CF NF-kB inhibitor project, cell-based, uHTS, fluorescence assay plates | KKLEB CF airway cells viability, ATPlite luminescence, overnight; hits give low values; cells stimulated with P. aeruginosa culture filtrate | 360,000 tested, 0.36% active | activity change (cytotoxicity), % at 5 µM;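 active means corrected activity change at or below -50% at 5 µM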
Peg3 promoter: Peg3 promoter-driven luciferase inhibitors, primary screen, cell-based, HeLa, luciferase luminescence; HeLa PEG-Prom luciferase reporter, overnight; inhibition, % at 20 µM; 360,000 tested, 1.7% active;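 active means inhibition of at least 50% at 20 µM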
TROY signal inh: inhibitors of TROY-driven NF-kB signaling, primary screen, Q293 LMP1-TROYcd cells, NF-kB luciferase, uHTS; 360,000 tested, 0.98% active; inhibition, % at 10 µM; AID 1347056, 2019; Q293 LMP1-TROYcd NF-kB luciferase reporter, 4 h;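 active means compounds whose plate-normalised and pattern-corrected inhibition of the luciferase reporter signal at the single screening dose is 50% or more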
CF NFkB block: inhibitors of PAF-induced NF-kB signaling, primary screen, cell-based, GFP fluorescence, uHTS; KKLEB NF-kB-GFP reporter, GFP fluorescence overnight; inhibition, % at 5 µM; 360,000 tested, 0.86% active;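 active means at least 50% inhibition at 5 µM, scaled per plate between neutral and stimulator controls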;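 further: PAF is a Pseudomonas aeruginosa culture filtrate used as stimulus; plate controls were PAF-stimulated DMSO wells for no effect and unstimulated DMSO wells for full effect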
TWEAK-Fn14 inh: inhibitors of TWEAK-Fn14 signaling, primary screen, luciferase reporter cells, uHTS; TWEAK-stimulated Fn14 reporter cells, luciferase luminescence, 8 h; inhibition, % at 10 µM; 360,000 tested, 2% active; in the data active means inhibition above about 50%
* marks the source's active call; other numbers are inactive results. Only some compounds are listed: those with a hit (about 4% of all), similar ones and a draw of the others.

How did CN1CCC(N(C)c2nc(-c3ccc([N+](=O)[O-])cc3)nc3ccccc23)CC1 do in these assays?
HIF-2a inh: -20; KKLEB tox: -14; Peg3 promoter: 108*; TROY signal inh: -46; CF NFkB block: 8; TWEAK-Fn14 inh: -56

How did COc1cc(O)cc2c1C(=O)OC(C)CCCC(=O)CCC/C=C\2 (stereo not given) do in these assays?
HIF-2a inh: 10; KKLEB tox: -17; Peg3 promoter: -10; TROY signal inh: -7; CF NFkB block: 22; TWEAK-Fn14 inh: -6

What do the screens show for `COC(=O)C(O)(c1ccc(NC(=S)NC(=O)c2ccc(Cl)cc2Cl)c(C)c1)C(F)(F)F` (stereo not given)?
HIF-2a inh: 12; KKLEB tox: -4; Peg3 promoter: 8; TROY signal inh: 64*; CF NFkB block: 10; TWEAK-Fn14 inh: 56*

What do the screens show for `Cc1nc2c(=O)n(C)c(=O)nc-2n(C)n1`?
HIF-2a inh: 81*; KKLEB tox: -74*; Peg3 promoter: 105*; TROY signal inh: 86*; CF NFkB block: 77*; TWEAK-Fn14 inh: 102*

How did CSCCC(c1nnnn1C1CCCC1)N1CCC(n2c(=O)[nH]c3ccccc32)CC1 (stereo not given) do in these assays?
HIF-2a inh: -17; KKLEB tox: -4; Peg3 promoter: 27; TROY signal inh: 6; CF NFkB block: 1; TWEAK-Fn14 inh: -3

What do the screens show for `FC(F)(F)C1=NC(C(F)(F)F)=NP(N2CCOCC2)(N2CCOCC2)=N1`?
HIF-2a inh: 0; KKLEB tox: -3; Peg3 promoter: 5; TROY signal inh: -1; CF NFkB block: -1; TWEAK-Fn14 inh: -12

What do the screens show for `C[C@]12CC[C@@H]3c4ccc(O)c(O)c4CC[C@H]3[C@@H]1CC[C@@H]2O`?
HIF-2a inh: -21; KKLEB tox: 8; Peg3 promoter: 5; TROY signal inh: 17; CF NFkB block: 34; TWEAK-Fn14 inh: 55*

How did O=C1C2CCCN2C(c2cccnc2)N1c1nccs1 (stereo not given) do in these assays?
HIF-2a inh: 9; KKLEB tox: 2; Peg3 promoter: 5; TROY signal inh: -11; CF NFkB block: 7; TWEAK-Fn14 inh: -2

What do the screens show for `O=c1[nH]c(=S)n(-c2ccccc2)c(O)c1C=NCCN1CCNCC1`?
HIF-2a inh: 21; KKLEB tox: 0; Peg3 promoter: 14; TROY signal inh: 9; CF NFkB block: -9; TWEAK-Fn14 inh: 4

What do the screens show for `O=C(Cc1ccccc1)N1CCN(Cc2ccccn2)CC1`?
HIF-2a inh: 5; KKLEB tox: -2; Peg3 promoter: -1; TROY signal inh: -32; CF NFkB block: -12; TWEAK-Fn14 inh: 92*

Results for C#CCOC(=O)C1=CCCN(C)C1 ?
HIF-2a inh: -1; KKLEB tox: -6; Peg3 promoter: 3; TROY signal inh: -1; CF NFkB block: -6; TWEAK-Fn14 inh: 8

Results for Cc1ccccc1-n1c(/C=C/c2ccccn2)nc2ccccc2c1=O ?
HIF-2a inh: 35; KKLEB tox: 4; Peg3 promoter: 28; TROY signal inh: -2; CF NFkB block: 2; TWEAK-Fn14 inh: -11

Results for CC1CN(c2ccc([N+](=O)[O-])c(N3CCCCC3)c2)CCN1 (stereo not given) ?
HIF-2a inh: 24; KKLEB tox: 11; Peg3 promoter: 3; TROY signal inh: 10; CF NFkB block: 1; TWEAK-Fn14 inh: 1

Results for COc1ccc(C(=O)NC(=S)N2C[C@H]3C[C@H](C2)c2cccc(=O)n2C3)cc1OC ?
HIF-2a inh: 1; KKLEB tox: -10; Peg3 promoter: -9; TROY signal inh: -1; CF NFkB block: 13; TWEAK-Fn14 inh: 6

Results for O=[N+]([O-])/C=C/c1c(Cl)cccc1Cl ?
HIF-2a inh: -6; KKLEB tox: -3; Peg3 promoter: 92*; TROY signal inh: 8; CF NFkB block: 57*; TWEAK-Fn14 inh: 52*

What do the screens show for `C=CCn1c(O)c(C(C)=NCc2cccnc2)c(=O)[nH]c1=O`?
HIF-2a inh: -2; KKLEB tox: 1; Peg3 promoter: 22; TROY signal inh: 4; CF NFkB block: -26; TWEAK-Fn14 inh: -7

How did C[C@H]1CCC/C=C/[C@@H]2C[C@H](O)C[C@H]2[C@@H](O)/C=C/C(=O)O1 do in these assays?
HIF-2a inh: 39; KKLEB tox: -47; Peg3 promoter: 59*; TROY signal inh: -50; CF NFkB block: 64*; TWEAK-Fn14 inh: 61*
